Most compounds without a hit are left out; they make up all but 9.3% or so of the library.
HCMV antiviral = inhibitors of human cytomegalovirus. hit rate 4.5% among 410,000. activity change, negative = inhibition, % at 57.5 µM. HFF cells, HCMV-luciferase reporter, 72 h; stronger effect = lower value; in the data active means activity change below about -60%; inconclusive means no clear call, values can overlap the other calls; inactive means above about -39%
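Cell-based, HFFs, 1000 cells/well, 16 h 37C; cpds in DMSO + HCMV-luc, MOI 1 PFU/cell; 72 h 37C; OneGlo luminescence after 5 min RT; norm. to buffer vs Salinomycin 10uM.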
Sm TGR block = S. mansoni TGR enzyme inhibition; Q962Y6; purified TGR, DTNB reduction, TNB absorbance 405 nm; Potency, µM (titrated, usually from 114 µM), inactives show top-dose activity change, negative = inhibition, most hits filed as inhibitors; hit rate 3% among 360,000; further: potency means the concentration at half of the fitted maximal effect; nearly all actives have a fitted effect of over 60% in size
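TGR 20 nM + NADPH 100 uM (dispensed conc.), cpd preinc 15 min RT; start with NADPH (500 uM addition) then DTNB (15 mM addition). Kinetic TNB absorbance, 405 nm filter. Four-parameter Hill fit across titration.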
Vaccinia Venus = inhibitors of vaccinia virus (Venus reporter) | Vaccinia virus Venus reporter expression, fluorescence | Potency, µM (highest dose often 36.5 µM), inactives show at the highest dose activity change, negative = inhibition, hits mostly inhibitors | hit rate 0.46% among 330,000 | AID 720580; calls by dose curve; tested in A549 cells; further: potency means the concentration at half of the fitted maximal effect; nearly all actives have a fitted effect of over 30% in size
HCV inh = HCV inhibition. Huh7.5.1 HCVcc-Cre infection, luciferase reporter, 44 h. Potency, µM (highest dose often 41.8 µM), for inactives: at the highest dose activity change, negative = inhibition, most hits filed as inhibitors. hit rate 3.4% among 340,000. AID 651820; further: potency means the concentration at half of the fitted maximal effect
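HCVcc-Cre virus at an moi near 0.5 was added right after compound to cells cultured 4 h from seeding (1,000 cells/well). Luciferase activity was determined 44 h later, 15 min after substrate addition at RT.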
VACV mCherry inh = vaccinia inhibition (mCherry reporter); Vaccinia virus mCherry reporter infection, fluorescence; Potency, µM (series often up to 36.5 µM), for inactives: at the highest dose activity change, negative = inhibition, actives largely listed as inhibitors; hit rate 0.63% among 310,000; calls by dose curve; tested in A549 cells; further: potency means the concentration at half of the fitted maximal effect; nearly all actives have a fitted effect of over 35% in size
FMDV antiviral = blocks foot and mouth disease virus; FMDV antiviral cell-based qHTS; Potency, µM (highest dose often 57.9 µM), without a hit: at the top dose activity change, negative = inhibition, most hits filed as inhibitors; hit rate 1.2% among 410,000; calls by dose curve; tested in HEK293T cells; further: read-out not given here; potency means the concentration at half of the fitted maximal effect; nearly all actives have a fitted effect of over 45% in size
The depositor's hits bear a star; i = inactive; ? = inconclusive; / = no result shown; [ ] = remark or other dose. Unless noted, the call rests on the fitted dose curve; in most records, active means well fitted curve in the direction sought with a large enough effect; inconclusive means small, poorly fitted or top-dose-only effect, or another doubt; inactive means no such curve, though single readings can be large; an effect the other way counts as inactive or inconclusive. On the % scale 0 is the no-effect control and ±100 the full control effect.

SMILES | HCMV antiviral | Sm TGR block | Vaccinia Venus | HCV inh | VACV mCherry inh | FMDV antiviral
CC(=O)N1CCN(C(=O)c2ccc3c(c2)S(=O)(=O)c2ccccc2C3=O)CC1 | / | 5.7% | -7.4% | 13.0% | ? | -3.2%
CC(C)c1ccc(/C=C2\SC(=O)N(CC(=O)NC3C=CS(=O)(=O)C3)C2=O)cc1 (configuration not stated) | -76.6* | -24.6% | / | -5.7% | / | -9.7%
O=C1CC(N2CCN(Cc3ccccc3)CC2)C(=O)N1c1ccccc1 (configuration not stated) | 122.5 | ? | / | 9.2% | / | 11.4%
Cc1cc(C)c(NC(=O)CNC(=O)Cc2ccc(S(=O)(=O)N3CCOCC3)s2)c(C)c1 | 10.4 | -6.3% | / | -3.7% | / | -5.1%
O=C(O)COc1ccccc1C(Nc1ccccn1)c1cc(Cl)c2cccnc2c1O (configuration not stated) | -26.4 | 0.398µM* | -8.2% | -1.2% | i | -18.5%
COc1ccccc1N1CCN(C(=O)/C=C/c2c(Cl)nc3ccccn23)CC1 | ? | -6.3% | -21.8% | 11.2µM* | i | ?
O=C(Nc1ccc(Br)cc1)c1nn(C23CC4CC(CC(C4)C2)C3)cc1Br | -26.5 | -26.0% | -6.6% | 2.6% | / | ?
C=CCCN([C@H](CO)Cc1ccccc1)S(=O)(=O)c1ccccc1Br | 14.3 | / | -11.1% | 14.0% | -8.4% | 14.5%
COc1ccc(Cl)cc1NS(=O)(=O)c1cccc(C(=O)NCC(c2ccco2)N(C)C)c1 (configuration not stated) | 35.5 | 12.6µM* | -3.9% | ? | -14.0% | 28.5%
Cc1c(N/C=C/C(=O)c2cccs2)c(=O)n(-c2ccccc2)n1C | 7.6 | 44.7µM* | -0.5% | 11.3% | ? | /
COc1ccc(NC(=O)CC2C(=O)N(c3cccc(OC)c3)C(=O)N2Cc2ccco2)cc1 (configuration not stated) | -1.8 | 44.7µM* | -9.4% | -15.0% | i | ?
CCCNS(=O)(=O)c1cccc(C(=O)NNC(=O)c2cc(C)oc2C)c1 | -16.9 | 4.3% | -7.9% | -11.0% | -10.2% | 8.1%
CCN(Cc1ccc(O)cc1)CC1CCCN(CCc2cccc(F)c2)C1 (configuration not stated) | 3.7 | ? | / | 8.91µM* | / | -2.5%
Cc1ccc(C(=O)c2cnc3cc4c(cc3c2S(=O)(=O)c2ccccc2)OCCO4)cc1 | -93.6* | -22.9% | ? | -7.4% | ? | 1.6%
O=C(CN1CCN(C(=O)C2CCN(C(=O)/C=C/c3ccccc3)CC2)CC1)Nc1ccccc1Cl | 6.5 | -12.9% | -18.1% | ? | -7.6% | -19.7%
Cc1cccc(C)c1NC(=O)C(CCc1ccccc1)N(C(=O)c1ccc(F)cc1)c1ccccc1F (configuration not stated) | -69.8* | / | / | / | / | /
N#Cc1cc(S(=O)(=O)N2CCOCC2)ccc1N1CCOCC1 | 50.3 | 2.1% | -17.7% | 0.1% | -9.4% | -10.3%
CC(C)Cn1nc(NC(=O)c2ccco2)c2cc3ccccc3nc21 | -16.5 | 50.1µM* | -22.3% | ? | -18.2% | -17.4%
O=C(Nc1ccc2oc(-c3ccncc3)nc2c1)c1ccc2c(c1)OCCO2 | ? | -13.9% | -11.6% | 12.5% | -0.7% | 0.0%
COc1ccc(-c2onc(C)c2C)cc1S(=O)(=O)NCc1ccc(C)o1 | -71.2* | -16.6% | -28.1% | / | -1.4% | 38.9%
COc1ccc(Oc2coc3c(CN4CCOCC4)c(O)ccc3c2=O)cc1 | 18.3 | 44.7µM* | / | 2.0% | / | -1.3%
COc1cc(/C=C(\C#N)c2nc(-c3cc4ccccc4oc3=O)cs2)ccc1O | 22.8 | -24.3% | 1.2% | ? | -13.4% | 0.0%
CC1CN=C(c2ccc(Cl)cc2)c2c3ccc(C(F)(F)F)cc3[n+]([O-])n21 (configuration not stated) | 5.5 | / | / | / | / | /
CC(CCc1ccccc1)NC(=O)c1ccc(Br)cc1 (configuration not stated) | 21.9 | 2.0% | -10.2% | -19.0% | -19.5% | 0.0%
Cc1ccc(NC(=O)CSc2n[nH]c(-c3ccccn3)n2)cc1 | -12.3 | 11.6% | ? | ? | 10µM* | -0.1%
SMILES | HCMV antiviral | Sm TGR block | Vaccinia Venus | HCV inh | VACV mCherry inh | FMDV antiviral
O=C(Nc1ccc2oc(-c3ccccc3)nc2c1)c1ccc2c(c1)OCCO2 | ? | -2.2% | / | 10µM* | / | ?
CCOC(=O)c1cc(NC(=O)c2cccnc2)ccc1N1CCOCC1 | 15.1 | / | -3.4% | ? | -6.1% | 1.9%
Cc1nn(-c2ccccc2)c2nc(N)c(C#N)c(-c3ccc(F)cc3)c12 | -18.0 | 0.8% | / | ? | / | ?
Cc1cccc(NC(=S)N(CCN2CCOCC2)Cc2cc3cc4c(cc3[nH]c2=O)OCO4)c1 | -21.1 | -0.1% | -5.7% | 9.3% | -13.9% | -11.8%
COc1ccc(C(CC(C)=O)c2c(O)c3ccccc3oc2=O)cc1OC (configuration not stated) | -10.4 | / | -7.4% | / | i | -4.4%
Cc1nc(-c2ccccc2)sc1-c1ccc(SCC(=O)NCc2ccc(Cl)cc2)nn1 | 11.9 | -10.4% | ? | / | ? | -20.5%
COc1cccc(CNC(=O)CCS(=O)(=O)c2cccc3nonc23)c1 | 14.4 | 44.7µM* | / | 10.0% | / | 5.9%
COc1ccc(/C(C)=N/NC(=S)NCCc2ccccc2)c(O)c1 | ? | -19.8% | -22.8% | ? | ? | 14.4%
CCOC(=O)C1CSCCS(=O)(=O)N1Cc1ccc(F)cc1 (configuration not stated) | 18.9 | / | / | / | / | /
CCN(c1ccccc1)S(=O)(=O)c1ccc(OC)c(NC(=O)c2cc(Cl)ccn2)c1 | / | 44.7µM* | -8.0% | -13.7% | -10.3% | -14.6%
COc1cccc(-n2cnnc2SC(C)C(=O)NC2CCCC2)c1 (configuration not stated) | 98.4 | 50.1µM* | -10.7% | ? | i | -8.2%
CC(C)=C1SC(N2CCN(c3ccc(C)cc3)CC2)=NC1=O | -38.5 | -22.2% | -19.3% | 18.6% | / | -0.2%
COc1cccc(CNc2nc3cc(-c4ccsc4)sc3c(=O)n2C)c1OC | -68.3* | / | -13.8% | / | 13.3% | 31.6µM*
COc1ccc(C2CC(O)(c3ccccc3)Oc3cc(OC)ccc32)cc1 (configuration not stated) | -9.6 | 4.2% | ? | 4.47µM* | ? | 6.1%
CCCN(CCC)S(=O)(=O)c1ccc(NC(=O)COc2ccccc2)cc1 | 1.9 | -0.3% | -17.2% | -4.8% | -10.0% | 17.9%
CN(C)c1ccc(/C=N/NC(=O)c2ccc3c(c2)OCO3)cc1 | -66.0* | -10.1% | / | -3.5% | / | 57.1%
Cc1cc(C(=O)Nc2ccc3ccccc3c2)oc1C | 57.9 | 1.6% | -6.2% | 11.2µM* | ? | -2.2%
COc1cc(C(=O)OCCc2cc3ccccc3c(=O)o2)cc(OC)c1OC | 2.6 | -21.1% | -16.4% | 3.55µM* | -12.3% | ?
O=C(c1ccc2c(Cl)c3c(nc2c1)CCCC3)N1CCN(c2cccc(Cl)c2)CC1 | -12.8 | 5.3% | -19.5% | / | -25.4% | ?
O=C(NNC(=O)c1ccc(Cl)c(S(=O)(=O)Nc2ccc(Cl)cc2)c1)c1ccc(=O)[nH]c1 | -17.9 | 0.5% | -7.5% | 24.1% | -18.8% | 1.8%
Cc1ccnc(Nc2nc(-c3c(C)nc4sccn34)cs2)c1 | -75.7* | 14.6% | / | 12.6µM* | / | ?

Screens from PubChem.
